Reference: PubChem BioAssay (Tox21)
Inconclusive results are not listed. Calls of active or inactive are those of the source. The call rests on the fitted dose curve; in most records, active means well fitted curve in the direction sought with a large enough effect in the repeat runs; inconclusive means weak or mixed curves; inactive means no such curve, though single readings can be large; an effect the other way counts as inactive or inconclusive.

Legend:
[1] = qHTS RealTime-Glo MT Cell Viability Assay in HEK293 cells - 16 hour (AID 1224872); further: top concentration of the series differs between compounds; nearly all actives have a fitted effect of over 50% in size
Procedure, shortened: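 Homogeneous bioluminescent viability format in HEK293 cells (600 cells/well). Following 5 h at 37 C/5% CO2, 23 nL compound was pintooled; the signal was measured repeatedly during 40 h incubation.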

[2] = qHTS RealTime-Glo MT Cell Viability Assay in HepG2 cells - 8 hour (AID 1224873); further: nearly all actives have a fitted effect of over 55% in size
Procedure, shortened: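 HepG2 cells (600/well) mixed with RealTime-Glo MT reagent, settled 5 h at 37 C/5% CO2 before compound addition. Nonlytic NanoLuc luminescence from viable-cell prosubstrate reduction read repeatedly during 40 h treatment at 37 C.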

[3] = qHTS RealTime-Glo MT Cell Viability Assay in HEK293 cells - 40 hour (AID 1224874); conditions: RealTime-Glo luminescence; max response: active compounds read low; further: nearly all actives have a fitted effect of over 50% in size
Procedure, shortened: (§1)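 qHTS format; HEK293 cells with NanoLuc/prosubstrate reagent, 37 C/5% CO2 for 5 h pre-dosing; compounds 23 nL in DMSO; luminescence at each time point reflects viable cells.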

[4] = A CellTox Green Cytotoxicity Assay to monitor cytotoxicity in HEK293 cells - 24 hour (AID 1224875); further: series mostly up to about 77 µM; nearly all actives have a fitted effect of over 45% in size
Procedure, shortened: (§2)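 Each value comes from one timepoint of a single continuous run in which HEK293 cells with CellTox Green were exposed to compound for up to 40 h at 37 C, dye fluorescence rising with cell death.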

[5] = A CellTox Green Cytotoxicity Assay to monitor cytotoxicity in HepG2 cells - 16 hour (AID 1224876); further: nearly all actives have a fitted effect of over 45% in size
Procedure, shortened: (§3)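 Continuous culture of HepG2 cells with a membrane-impermeant DNA dye; rising fluorescence marks dead cells. Compound exposure lasted up to 40 h at 37 C, with reads every 8 h from 0 h.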

[6] = qHTS RealTime-Glo MT Cell Viability Assay in HepG2 cells - 32 hour (AID 1224877); further: nearly all actives have a fitted effect of over 55% in size
Procedure, shortened: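 Cell number in HepG2 cultures estimated from NanoLuc luminescence generated by metabolic reduction of a prosubstrate by living cells. The homogeneous, nonlytic format allowed repeated reads at 0, 8, 16, 24, 32 and 40 h of compound exposure.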

[7] = A CellTox Green Cytotoxicity Assay to monitor cytotoxicity in HepG2 cells - 24 hour (AID 1224878); further: nearly all actives have a fitted effect of over 45% in size
Procedure, shortened: as §3

[8] = A CellTox Green Cytotoxicity Assay to monitor cytotoxicity in HepG2 cells - 40 hour (AID 1224879); further: nearly all actives have a fitted effect of over 40% in size
Procedure, shortened: as §3

[9] = qHTS RealTime-Glo MT Cell Viability Assay in HEK293 cells - 0 hour (AID 1224880); further: nearly all actives have a fitted effect of over 45% in size; further: potency means the concentration at half of the fitted maximal effect; on activity change, negative = cytotoxicity: top concentration of the series differs between compounds
Procedure, shortened: as §1

[10] = A CellTox Green Cytotoxicity Assay to monitor cytotoxicity in HEK293 cells - 32 hour (AID 1224881); further: nearly all actives have a fitted effect of over 40% in size
Procedure, shortened: as §2
On the % scale 0 is the no-effect control and ±100 the full control effect.

CCOC(=O)N1CCC(Nc2ccc(Cl)cc2N)CC1
inactive: Potency [1] | Potency [2] | max response [3] -19% | Potency [4] | Potency [5] | Potency [6] | Potency [7] | Potency [8] | Potency [9] | Potency [10]

CC(=O)NCCO
inactive: Potency [1] | Potency [2] | max response [3] 8.1% | Potency [4] | Potency [5] | Potency [6] | Potency [7] | Potency [8] | Potency [9] | Potency [10]

O=C(O)CCS
inactive: Potency [1] | Potency [2] | max response [3] 7.66% | Potency [4] | Potency [5] | Potency [6] | Potency [7] | Potency [8] | Potency [9] | Potency [10]

Cc1c(C2(c3cc(Br)c(O)c(Br)c3C)OS(=O)(=O)c3ccccc32)cc(Br)c(O)c1Br
active: Potency [9] 15 µM
inactive: Potency [1] | Potency [2] | max response [3] -21.5% | Potency [4] | Potency [5] | Potency [6] | Potency [7] | Potency [8] | Potency [10]

CC(=O)NNC(C)=O
inactive: Potency [1] | Potency [2] | max response [3] 0.186% | Potency [4] | Potency [5] | Potency [6] | Potency [7] | Potency [8] | Potency [9] | Potency [10]

CSCC[C@H](NC(=O)[C@H](Cc1c[nH]c2ccccc12)NC(=O)CCNC(=O)OC(C)(C)C)C(=O)N[C@@H](CC(=O)O)C(=O)N[C@@H](Cc1ccccc1)C(N)=O
inactive: Potency [1] | Potency [2] | max response [3] 3.31% | Potency [4] | Potency [5] | Potency [6] | Potency [7] | Potency [8] | Potency [9] | Potency [10]

COc1ccc(N)c([N+](=O)[O-])c1
inactive: Potency [1] | Potency [2] | max response [3] -15.1% | Potency [4] | Potency [5] | Potency [6] | Potency [7] | Potency [8] | Potency [9] | Potency [10]

Nc1ccc(F)cc1
inactive: Potency [1] | Potency [2] | max response [3] 14.2% | Potency [4] | Potency [5] | Potency [6] | Potency [7] | Potency [8] | Potency [9] | Potency [10]

O=C(O)CNC(=O)c1ccccc1I
inactive: Potency [1] | Potency [2] | max response [3] 6.48% | Potency [4] | Potency [5] | Potency [6] | Potency [7] | Potency [8] | Potency [9] | Potency [10]

CCN(CC)c1cccc(O)c1
inactive: Potency [1] | Potency [2] | max response [3] 7.38% | Potency [4] | Potency [5] | Potency [6] | Potency [7] | Potency [8] | Potency [9] | Potency [10]

COC(C)(C)OC
inactive: Potency [1] | Potency [2] | max response [3] 15.9% | Potency [4] | Potency [5] | Potency [6] | Potency [7] | Potency [8] | Potency [9] | Potency [10]

CCCCCCCCCCCCCOC(=O)CCSCCC(=O)OCCCCCCCCCCCCC
inactive: activity change, negative = cytotoxicity [1] -1.74% [at 15.8 µM] | viability change, negative = cytotoxic [2] -12% [at 15.8 µM] | max response [3] -0.06% | activity change [4] 16% [at 15.8 µM, active compounds read high] | cytotoxicity increase [5] -0.0072% [at 15.8 µM] | activity change, negative = cytotoxic [6] 0.647% [at 15.8 µM] | cytotoxicity [7] -0.358% [at 15.8 µM] | cytotoxicity increase [8] -4.11% [at 15.8 µM] | activity change, negative = cytotoxicity [9] -5.28% [at 15.8 µM] | cytotoxicity increase [10] 13.9% [at 15.8 µM]

O=c1[nH]c2cc(C(F)(F)F)c(N3CCOCC3)cc2n(CP(=O)(O)O)c1=O
inactive: Potency [1] | Potency [2] | max response [3] 8.28% | Potency [4] | Potency [5] | Potency [6] | Potency [7] | Potency [8] | Potency [9] | Potency [10]

CC(=O)C(=O)CC(C)C
inactive: Potency [1] | Potency [2] | max response [3] 9.63% | Potency [4] | Potency [5] | Potency [6] | Potency [7] | Potency [8] | Potency [9] | Potency [10]

CC(C)(C)NCC(O)COc1cccc2c1C[C@H](O)[C@H](O)C2 (stereo not given in full)
inactive: Potency [1] | Potency [2] | max response [3] 4.53% | Potency [4] | Potency [5] | Potency [6] | Potency [7] | Potency [8] | Potency [9] | Potency [10]

Nc1nc(-c2ccc([N+](=O)[O-])cc2)cs1
inactive: Potency [1] | Potency [2] | max response [3] -14.1% | Potency [4] | Potency [5] | Potency [6] | Potency [7] | Potency [8] | Potency [9] | Potency [10]

C=Cc1ccc(OC(C)=O)cc1
inactive: Potency [1] | Potency [2] | max response [3] 18.3% | Potency [4] | Potency [5] | Potency [6] | Potency [7] | Potency [8] | Potency [9] | Potency [10]

CCOC(=O)C(C)O (stereo not given)
inactive: Potency [1] | Potency [2] | max response [3] 15.3% | Potency [4] | Potency [5] | Potency [6] | Potency [7] | Potency [8] | Potency [9] | Potency [10]

Cc1cc([N+](=O)[O-])ccc1N
inactive: Potency [1] | Potency [2] | max response [3] -19.2% | Potency [4] | Potency [5] | Potency [6] | Potency [7] | Potency [8] | Potency [9] | Potency [10]

CCC1CCC(CCC(=O)O)C1 (stereo not given)
inactive: Potency [1] | Potency [2] | max response [3] -15.6% | Potency [4] | Potency [5] | Potency [6] | Potency [7] | Potency [8] | Potency [9] | Potency [10]

CC(=O)OCC1=C(C(=O)O)N2C(=O)[C@@H](NC(=O)CSc3ccncc3)[C@H]2SC1
inactive: Potency [1] | Potency [2] | max response [3] 5.21% | Potency [4] | Potency [5] | Potency [6] | Potency [7] | Potency [8] | Potency [9] | Potency [10]

O=C(O)/C=C/c1ccc(O)c(O)c1
inactive: Potency [1] | Potency [2] | max response [3] -2.68% | Potency [4] | Potency [5] | Potency [6] | Potency [7] | Potency [8] | Potency [9] | Potency [10]

CCCCCCCCCCCC(=O)OCC(O)CO (stereo not given)
inactive: Potency [1] | Potency [2] | max response [3] 6.6% | Potency [4] | Potency [5] | Potency [6] | Potency [7] | Potency [8] | Potency [9] | Potency [10]

CC(C)CC(O)CC(C)C
inactive: Potency [1] | Potency [2] | max response [3] 2.3% | Potency [4] | Potency [5] | Potency [6] | Potency [7] | Potency [8] | Potency [9] | Potency [10]

O=S(=O)(O)CO
inactive: Potency [1] | Potency [2] | max response [3] 4.46% | Potency [4] | Potency [5] | Potency [6] | Potency [7] | Potency [8] | Potency [9] | Potency [10]

CC(C)(C)C(O)/C=C/c1ccc2c(c1)OCO2 (stereo not given)
inactive: Potency [1] | Potency [2] | max response [3] 1.57% | Potency [4] | Potency [5] | Potency [6] | Potency [7] | Potency [8] | Potency [9] | Potency [10]

COC(OC)OC
inactive: Potency [1] | Potency [2] | max response [3] 11.5% | Potency [4] | Potency [5] | Potency [6] | Potency [7] | Potency [8] | Potency [9] | Potency [10]

O=C(NC(Cc1cc(=O)[nH]c2ccccc12)C(=O)O)c1ccc(Cl)cc1 (stereo not given)
inactive: Potency [1] | Potency [2] | max response [3] 3.38% | Potency [4] | Potency [5] | Potency [6] | Potency [7] | Potency [8] | Potency [9] | Potency [10]

O=CNNC=O
inactive: Potency [1] | Potency [2] | max response [3] 10.2% | Potency [4] | Potency [5] | Potency [6] | Potency [7] | Potency [8] | Potency [9] | Potency [10]

Cc1ccc(S(=O)(=O)NC(=O)NC2CCCCC2)cc1
inactive: Potency [1] | Potency [2] | max response [3] 4.44% | Potency [4] | Potency [5] | Potency [6] | Potency [7] | Potency [8] | Potency [9] | Potency [10]

CCCCCCC(O)CCOC(C)=O (stereo not given)
inactive: Potency [1] | Potency [2] | max response [3] 0.328% | Potency [4] | Potency [5] | Potency [6] | Potency [7] | Potency [8] | Potency [9] | Potency [10]

O=C1NC(=O)c2cccc3cccc1c23
inactive: Potency [1] | Potency [2] | max response [3] -4.43% | Potency [4] | Potency [5] | Potency [6] | Potency [7] | Potency [8] | Potency [9] | Potency [10]

CC(=O)OCC(C)C
inactive: Potency [1] | Potency [2] | max response [3] 1.5% | Potency [4] | Potency [5] | Potency [6] | Potency [7] | Potency [8] | Potency [9] | Potency [10]

CNC1CCCN(c2c(F)cc3c(=O)c(C(=O)O)cn(C4CC4)c3c2OC)C1 (stereo not given)
inactive: Potency [1] | Potency [2] | max response [3] -1.56% | Potency [4] | Potency [5] | Potency [6] | Potency [7] | Potency [8] | Potency [9] | Potency [10]

CCOC(=O)c1ccc(NC(=O)CN2CCCCC2)cc1
inactive: Potency [1] | Potency [2] | max response [3] -19.4% | Potency [4] | Potency [5] | Potency [6] | Potency [7] | Potency [8] | Potency [9] | Potency [10]

CCC(CO)(CO)CO
inactive: Potency [1] | Potency [2] | max response [3] 5.95% | Potency [4] | Potency [5] | Potency [6] | Potency [7] | Potency [8] | Potency [9] | Potency [10]

Cc1cc(CCC(=O)OCCOCCOCCOC(=O)CCc2cc(C)c(O)c(C(C)(C)C)c2)cc(C(C)(C)C)c1O
inactive: Potency [1] | Potency [2] | max response [3] 6.66% | Potency [4] | Potency [5] | Potency [6] | Potency [7] | Potency [8] | Potency [9] | Potency [10]
